This note sets out measurements from PubChem BioAssay.

“And” between values parts separate entries of the source, which are not always exact repeats. Equal entries are not always repeated. The source made the active and inactive calls. No rule for the calls is given here.

System in the first assay: not listed separately
The experiment in a line: kinase inhibitors altering Pseudomonas killing of worms, whole organism (AID 651566).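 Also: tested at 14 µM; sign flipped so higher z means a lower ratio.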 The conditions noted are these: C. elegans killed by P. aeruginosa, survival ratio.
Consider `Cc1cccc(Oc2nccc(-c3c(-c4ccc(F)cc4)ncn3C3CCNCC3)n2)c1C`, for which the z-score is -0.775 (inactive).
Still for that read-out and setting: in the case of `COc1cc2ncn(-c3cc(OCc4ccccc4C(F)(F)F)c(C(N)=O)s3)c2cc1OC` it was 0.57 (inactive); in that of `CC(C)(C)c1ccc(Oc2nccc(-c3c(-c4ccc(F)cc4)ncn3C3CCNCC3)n2)cc1`, 0.215 (inactive).
As for `COc1cc2ncn(-c3cc(O[C@@H](C)c4ccccc4Cl)c(C(N)=O)s3)c2cc1OC`, the z-score is -0.555 (inactive).
Still for that read-out and setting: in the case of `COc1ccccc1C1=C(Nc2ccccc2)C(=O)NC1=O` it was -0.36 (inactive); in that of `O=C1NC(=O)C(c2ccccc2)=C1Nc1ccccc1`, 0.425 (inactive).
For the molecule `COc1cc(Nc2ncc(-c3ccccc3)o2)cc(OC)c1OC`, the z-score is 1.53 (inactive).
The same measure, in the same setting: the value for `CS(=O)(=O)CCNCc1ccc(-c2ccc3ncnc(Nc4ccc(OCc5ccccc5)c(Cl)c4)c3c2)o1` was -0.785 (inactive).

System in the next assay: not listed separately
Kind of assay: activators of macrophage pro-inflammatory response, cell-based, murine, luminescence (AID 652131). Also: test concentration not given here. The following applies: murine macrophage pro-inflammatory reporter, stronger effect = higher value.
Regarding `Cc1cccc(Oc2nccc(-c3c(-c4ccc(F)cc4)ncn3C3CCNCC3)n2)c1C`, the z-score was 8.3 (active).
On to `COc1cc2ncn(-c3cc(OCc4ccccc4C(F)(F)F)c(C(N)=O)s3)c2cc1OC`, for which the z-score was -0.405 (inactive).
Turning to `CC(C)(C)c1ccc(Oc2nccc(-c3c(-c4ccc(F)cc4)ncn3C3CCNCC3)n2)cc1`, the z-score was -0.618 (inactive).
Same read-out and setting: in the case of `COc1cc2ncn(-c3cc(O[C@@H](C)c4ccccc4Cl)c(C(N)=O)s3)c2cc1OC` it was -0.639 (inactive); in that of `COc1ccccc1C1=C(Nc2ccccc2)C(=O)NC1=O`, -0.103 (inactive); in that of `O=C1NC(=O)C(c2ccccc2)=C1Nc1ccccc1`, -0.099 (inactive).
With `COc1cc(Nc2ncc(-c3ccccc3)o2)cc(OC)c1OC`, the z-score was -0.164 (inactive).
Still for that read-out and setting: in the case of `CS(=O)(=O)CCNCc1ccc(-c2ccc3ncnc(Nc4ccc(OCc5ccccc5)c(Cl)c4)c3c2)o1` it was 2.12 (inactive).

The target in a further assay is Cellular tumor antigen p53 (Homo sapiens) (UniProt P04637). The experiment in a line: kinase inhibitors altering GFP-p53 stability in HPV16-positive cells, imaging, known kinase inhibitor set, EGFP/DsRed ratio (AID 1053116).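 Also: test concentration not given here; cells exposed to compounds for 24 h at 37 °C before reading.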 The following applies: stronger effect = higher value; EGFP object count: measured here: GFP-p53 positive objects count.
Cellular tumor antigen p53 (Homo sapiens), sequence (P04637 whole entry, looked up): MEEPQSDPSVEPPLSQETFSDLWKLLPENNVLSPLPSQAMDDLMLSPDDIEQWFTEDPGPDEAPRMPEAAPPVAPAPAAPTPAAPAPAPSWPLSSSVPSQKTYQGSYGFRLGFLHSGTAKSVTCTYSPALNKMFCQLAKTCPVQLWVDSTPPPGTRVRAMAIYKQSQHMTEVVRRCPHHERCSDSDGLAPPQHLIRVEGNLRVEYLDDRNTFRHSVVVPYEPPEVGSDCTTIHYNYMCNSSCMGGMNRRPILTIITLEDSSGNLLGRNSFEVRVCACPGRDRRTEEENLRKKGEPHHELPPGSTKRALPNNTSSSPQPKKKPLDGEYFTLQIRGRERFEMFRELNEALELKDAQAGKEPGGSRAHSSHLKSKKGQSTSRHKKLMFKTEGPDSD
For `Nc1c(C(=O)c2cccc(CCC3(O)CCCC3)c2)cnn1-c1ccc(F)cc1`, the EGFP object count came out at 2.5 and the EGFP/DsRed ratio is 0.0989 (inactive).
Turning to `O=C1NC(=NCCc2ccc(Br)cc2)SC1=Cc1ccc2ncccc2c1`, the EGFP/DsRed ratio was 0.0813 (inactive) and the EGFP object count was determined as 3.
For `Cn1cc(C2=C(c3cn(C)c4cc(C(=O)O)ccc34)C(=O)NC2=O)c2ccccc21`, in that order: 0.485 (inactive) and 2.5.
`CCOc1ccccc1CCN=C1NC(=O)C(=Cc2ccc3ncccc3c2)S1`: the EGFP object count is 11.5 and the EGFP/DsRed ratio was 0.141 (inactive).
For `Cn1cc(C2=C(c3cn(CCCCN)c4ccccc34)C(=O)NC2=O)c2ccccc21`, the EGFP object count came out at 3.5 and the EGFP/DsRed ratio is 0.117 (inactive).
For the molecule `O=c1c(Oc2ccc(F)cc2F)cc2cnc(NC3CCOCC3)nc2n1C1CCS(=O)(=O)CC1`, the EGFP object count was determined as 3 and the EGFP/DsRed ratio was 0.101 (inactive).
Turning to `CC(CO)Nc1cc(-c2[nH]c3cccnc3c2-c2ccc(F)cc2)ccn1` (stereo unspecified), the EGFP/DsRed ratio was 0.0626 (inactive) and the EGFP object count turned out to be 4.5.
For `Cn1cc(C2=C(c3cccc(Cl)c3)C(=O)NC2=O)c2ccccc21`, in that order: 0.137 (inactive) and 5.
As for `Cn1cc(C2=C(c3cn(C)c4ccc(OCc5ccccc5)cc34)C(=O)NC2=O)c2ccccc21`, the EGFP/DsRed ratio was 0.132 (inactive) and the EGFP object count came out at 4.5.
Taken in the same sequence, the figures for `Cn1c(=O)c(Oc2ccccc2)cc2cnc(NC3CCOCC3)nc21` were 0.0479 (inactive) and 3.5.
For `Nc1c(C(=O)c2cccc(-c3cccnc3)c2)cnn1-c1ccc(F)cc1F`, in that order: 0.0328 (inactive) and 4.5.
Taken in the same sequence, the figures for `N#CCn1c(=O)c(Oc2ccc(F)cc2F)cc2cnc(NC3CCOCC3)nc21` were 0.064 (inactive) and 2.5.
Take `Cn1cc(C2=C(Sc3ccccc3)C(=O)NC2=O)c2ccccc21`: the EGFP object count worked out at 2.5 and the EGFP/DsRed ratio is 0.0664 (inactive).
Taken in the same sequence, the figures for `COc1ccc(N2Cc3cnc(Nc4ccccc4)nc3N(C3CCC(O)C3)C2=O)cc1` (stereo unspecified) were 1.5 and 0.0589 (inactive).
Regarding `Cn1cc(C2=C(c3cccc(OCC(O)CO)c3)C(=O)NC2=O)c2ccccc21` (stereo unspecified), the EGFP/DsRed ratio was 0.14 (inactive) and 0.372 (inactive); the EGFP object count was 7 and 9.5.
Take `COc1ccccc1C(=O)c1cnc(NC2CCN(S(C)(=O)=O)CC2)nc1N`: the EGFP/DsRed ratio is 0.0796 (inactive) and the EGFP object count was found to be 5.
In the case of `Cn1cc(C2=C(NN3CCOCC3)C(=O)NC2=O)c2ccccc21`, the EGFP object count came out at 7 and the EGFP/DsRed ratio was 0.147 (inactive).
On to `CN1CC2Cc3c(C4=C(c5cn(C)c6ccccc56)C(=O)NC4=O)c4ccccc4n3CC2C1` (stereo unspecified), for which the EGFP object count was 2.5 and 3.5; the EGFP/DsRed ratio was 0.0121 (inactive) and 0.0134 (inactive).
Consider `CCCn1cc(C2=C(c3cn(C)c4ccccc34)C(=O)NC2=O)c2ccccc21`, for which the EGFP object count came to 17.5 and the EGFP/DsRed ratio is 0.158 (inactive).
Taken in the same sequence, the figures for `COc1cccc(C2=C(c3cn(C)c4ccccc34)C(=O)NC2=O)c1` were 9.5 and 0.204 (inactive).
